# How the values were obtained:
# Test in all cases: DAPPL (digital affinity profiling via proximity ligation, sequencing); 10 mM Tris-HCl pH 7.5, 50 mM NaCl, 1 mM DTT, 4% glycerol, room temperature, 30 min; GST-TFs on glutathione beads, 16-mer random dsDNA library, 0.1% formaldehyde crosslink after washing; high values mean tight binding
# FLI1 = target: T1, FLI1 (Homo sapiens, UniProt Q01543 1-452); conditions: protein: recombinant; tags: N-terminal GST; dsDNA, one strand shown
# T1 sequence: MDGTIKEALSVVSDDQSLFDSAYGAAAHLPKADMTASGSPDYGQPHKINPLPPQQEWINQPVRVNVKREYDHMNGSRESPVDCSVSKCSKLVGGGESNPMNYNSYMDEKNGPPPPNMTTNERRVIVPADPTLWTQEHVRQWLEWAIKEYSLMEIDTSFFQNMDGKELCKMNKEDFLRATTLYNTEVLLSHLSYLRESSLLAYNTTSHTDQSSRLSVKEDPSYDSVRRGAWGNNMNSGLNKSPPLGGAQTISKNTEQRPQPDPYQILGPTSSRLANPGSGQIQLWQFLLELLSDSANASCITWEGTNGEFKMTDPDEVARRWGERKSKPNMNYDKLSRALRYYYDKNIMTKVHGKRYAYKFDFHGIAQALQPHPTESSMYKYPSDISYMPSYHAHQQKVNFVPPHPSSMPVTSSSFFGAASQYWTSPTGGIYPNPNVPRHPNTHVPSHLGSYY
# Outline: (§1)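 A tag-only sample was pooled with DNA-barcoded human transcription factors that had been expressed in yeast as GST fusions and captured on glutathione beads. The pools were incubated for 30 min at room temperature with 200 nmole of a random double-stranded 16-mer DNA library in Tris/NaCl/DTT/glycerol buffer, then washed, crosslinked with 0.1% formaldehyde, proximity-ligated (BsaI/T4 ligase, 1 h, 37 °C), PCR-amplified and sequenced on an Illumina NextSeq500. Binding signal is each hexamer's read frequency for a factor divided by its frequency for the tag-only sample.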
# ELK1 = target: T2, ELK1 (Homo sapiens, UniProt P19419 1-428); conditions: protein: recombinant; tags: N-terminal GST; dsDNA, one strand shown
# T2 sequence: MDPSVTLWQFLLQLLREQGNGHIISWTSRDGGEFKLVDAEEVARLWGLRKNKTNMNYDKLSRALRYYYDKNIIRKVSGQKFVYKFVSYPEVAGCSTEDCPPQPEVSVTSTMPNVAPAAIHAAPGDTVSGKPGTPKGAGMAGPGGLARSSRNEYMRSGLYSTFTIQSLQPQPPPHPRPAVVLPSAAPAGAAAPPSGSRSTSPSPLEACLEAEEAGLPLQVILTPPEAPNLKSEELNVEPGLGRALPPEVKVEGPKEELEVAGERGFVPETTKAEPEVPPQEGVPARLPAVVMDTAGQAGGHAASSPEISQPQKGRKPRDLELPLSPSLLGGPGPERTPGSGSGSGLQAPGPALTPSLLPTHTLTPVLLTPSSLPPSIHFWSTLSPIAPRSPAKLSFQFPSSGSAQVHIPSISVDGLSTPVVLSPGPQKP
# Outline: as §1
# GABPA = target: T3, GABPA (Homo sapiens, UniProt Q06546 1-454); conditions: protein: recombinant; tags: N-terminal GST; dsDNA, one strand shown
# T3 sequence: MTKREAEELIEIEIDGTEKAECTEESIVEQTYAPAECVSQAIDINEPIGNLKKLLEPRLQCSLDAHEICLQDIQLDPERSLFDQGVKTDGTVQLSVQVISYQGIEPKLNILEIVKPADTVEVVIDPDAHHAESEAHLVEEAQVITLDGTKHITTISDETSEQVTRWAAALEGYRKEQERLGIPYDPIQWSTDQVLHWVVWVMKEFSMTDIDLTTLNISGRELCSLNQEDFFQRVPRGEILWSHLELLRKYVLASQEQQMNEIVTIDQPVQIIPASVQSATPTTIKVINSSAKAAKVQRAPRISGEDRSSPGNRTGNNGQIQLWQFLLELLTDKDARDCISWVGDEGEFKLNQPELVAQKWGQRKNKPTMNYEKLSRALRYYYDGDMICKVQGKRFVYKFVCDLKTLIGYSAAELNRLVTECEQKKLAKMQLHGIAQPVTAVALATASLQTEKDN
# Outline: as §1
# ERG = target: T4, ERG (Homo sapiens, UniProt P11308 1-479); conditions: protein: recombinant; tags: N-terminal GST; dsDNA, one strand shown
# T4 sequence: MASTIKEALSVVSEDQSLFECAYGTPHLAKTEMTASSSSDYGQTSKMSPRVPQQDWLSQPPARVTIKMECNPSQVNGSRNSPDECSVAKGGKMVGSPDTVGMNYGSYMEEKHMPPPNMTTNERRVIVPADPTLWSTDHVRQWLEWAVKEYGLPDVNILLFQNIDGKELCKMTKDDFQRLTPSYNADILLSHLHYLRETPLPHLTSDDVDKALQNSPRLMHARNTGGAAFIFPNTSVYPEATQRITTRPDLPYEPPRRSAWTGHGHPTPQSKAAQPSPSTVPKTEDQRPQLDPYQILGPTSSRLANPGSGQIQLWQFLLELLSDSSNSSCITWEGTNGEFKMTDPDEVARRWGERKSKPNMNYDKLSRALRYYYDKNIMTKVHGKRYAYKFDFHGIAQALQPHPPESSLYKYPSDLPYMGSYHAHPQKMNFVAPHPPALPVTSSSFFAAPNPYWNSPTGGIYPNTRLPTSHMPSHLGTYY
# Outline: as §1
# ELF1 = ELF1 (Homo sapiens, UniProt P32519 1-619); conditions: protein: recombinant; tags: N-terminal GST; dsDNA, one strand shown
# Sequence of ELF1 (P32519 whole entry): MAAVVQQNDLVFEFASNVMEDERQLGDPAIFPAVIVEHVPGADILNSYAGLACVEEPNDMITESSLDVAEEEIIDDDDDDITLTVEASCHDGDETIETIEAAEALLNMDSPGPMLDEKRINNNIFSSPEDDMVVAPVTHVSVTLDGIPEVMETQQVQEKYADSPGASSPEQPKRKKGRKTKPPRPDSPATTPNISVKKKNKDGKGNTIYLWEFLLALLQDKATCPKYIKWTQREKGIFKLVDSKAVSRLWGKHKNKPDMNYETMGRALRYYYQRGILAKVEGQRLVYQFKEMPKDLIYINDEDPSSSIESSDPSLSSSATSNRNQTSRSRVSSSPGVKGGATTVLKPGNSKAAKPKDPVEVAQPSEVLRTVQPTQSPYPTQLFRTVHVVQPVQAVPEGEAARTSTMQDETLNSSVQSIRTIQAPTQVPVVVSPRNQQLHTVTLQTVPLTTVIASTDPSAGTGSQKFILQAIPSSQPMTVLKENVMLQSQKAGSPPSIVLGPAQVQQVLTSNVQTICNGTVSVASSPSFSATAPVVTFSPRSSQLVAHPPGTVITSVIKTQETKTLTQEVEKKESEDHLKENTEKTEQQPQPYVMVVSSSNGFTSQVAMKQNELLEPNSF
# Outline: as §1
# EHF = target: T5, EHF (Homo sapiens, UniProt Q9NZC4 1-300); conditions: protein: recombinant; tags: N-terminal GST; dsDNA, one strand shown
# T5 sequence: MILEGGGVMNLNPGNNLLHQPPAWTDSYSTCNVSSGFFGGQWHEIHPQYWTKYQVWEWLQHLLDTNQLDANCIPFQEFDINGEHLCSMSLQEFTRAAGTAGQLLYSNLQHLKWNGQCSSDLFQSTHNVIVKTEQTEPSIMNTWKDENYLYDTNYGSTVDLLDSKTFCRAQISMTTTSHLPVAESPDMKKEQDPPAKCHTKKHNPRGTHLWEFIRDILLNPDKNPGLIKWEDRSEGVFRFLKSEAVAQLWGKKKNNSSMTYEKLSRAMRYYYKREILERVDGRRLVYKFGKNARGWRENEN
# Outline: as §1
# SPI1 = SPI1 (Homo sapiens, UniProt P17947 1-270); conditions: protein: recombinant; tags: N-terminal GST; dsDNA, one strand shown
# Outline: as §1
# SPIB = SPIB (Homo sapiens, UniProt Q01892 1-262); conditions: protein: recombinant; tags: N-terminal GST; dsDNA, one strand shown
# Sequence of SPIB (Q01892 whole entry): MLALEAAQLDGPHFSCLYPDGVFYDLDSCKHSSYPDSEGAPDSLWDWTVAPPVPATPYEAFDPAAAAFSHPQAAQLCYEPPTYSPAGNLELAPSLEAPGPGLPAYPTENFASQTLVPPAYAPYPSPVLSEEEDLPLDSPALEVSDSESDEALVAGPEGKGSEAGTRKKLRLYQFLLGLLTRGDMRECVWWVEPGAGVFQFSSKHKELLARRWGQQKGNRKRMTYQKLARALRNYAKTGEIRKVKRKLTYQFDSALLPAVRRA
# Outline: as §1
# ELK3 = target: T6, ELK3 (Homo sapiens, UniProt P41970 1-407); conditions: protein: recombinant; tags: N-terminal GST; dsDNA, one strand shown
# T6 sequence: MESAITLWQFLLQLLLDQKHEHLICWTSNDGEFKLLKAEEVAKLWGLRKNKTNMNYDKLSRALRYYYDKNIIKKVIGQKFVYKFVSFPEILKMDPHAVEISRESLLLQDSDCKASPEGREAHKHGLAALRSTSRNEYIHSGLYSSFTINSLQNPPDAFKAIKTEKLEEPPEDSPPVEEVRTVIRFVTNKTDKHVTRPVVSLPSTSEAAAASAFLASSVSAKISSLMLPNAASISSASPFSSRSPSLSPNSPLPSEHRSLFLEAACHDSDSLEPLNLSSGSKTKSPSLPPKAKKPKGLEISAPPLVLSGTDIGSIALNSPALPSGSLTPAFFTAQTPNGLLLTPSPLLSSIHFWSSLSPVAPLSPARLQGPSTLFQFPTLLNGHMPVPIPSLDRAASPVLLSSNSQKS
# Outline: as §1
# FEV = target: T7, FEV (Homo sapiens, UniProt Q99581 1-238); conditions: protein: recombinant; tags: N-terminal GST; dsDNA, one strand shown
# T7 sequence: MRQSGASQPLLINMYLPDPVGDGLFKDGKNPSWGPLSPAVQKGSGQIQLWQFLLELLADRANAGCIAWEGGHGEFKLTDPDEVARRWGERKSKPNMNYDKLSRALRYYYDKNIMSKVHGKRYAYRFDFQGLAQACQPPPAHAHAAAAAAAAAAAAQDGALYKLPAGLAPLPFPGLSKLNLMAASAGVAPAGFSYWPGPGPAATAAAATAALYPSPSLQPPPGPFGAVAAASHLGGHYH
# Outline: as §1
# ETV5 = ETV5 (Homo sapiens, UniProt P41161 1-510); conditions: protein: recombinant; tags: N-terminal GST; dsDNA, one strand shown
# Sequence of ETV5 (P41161 whole entry): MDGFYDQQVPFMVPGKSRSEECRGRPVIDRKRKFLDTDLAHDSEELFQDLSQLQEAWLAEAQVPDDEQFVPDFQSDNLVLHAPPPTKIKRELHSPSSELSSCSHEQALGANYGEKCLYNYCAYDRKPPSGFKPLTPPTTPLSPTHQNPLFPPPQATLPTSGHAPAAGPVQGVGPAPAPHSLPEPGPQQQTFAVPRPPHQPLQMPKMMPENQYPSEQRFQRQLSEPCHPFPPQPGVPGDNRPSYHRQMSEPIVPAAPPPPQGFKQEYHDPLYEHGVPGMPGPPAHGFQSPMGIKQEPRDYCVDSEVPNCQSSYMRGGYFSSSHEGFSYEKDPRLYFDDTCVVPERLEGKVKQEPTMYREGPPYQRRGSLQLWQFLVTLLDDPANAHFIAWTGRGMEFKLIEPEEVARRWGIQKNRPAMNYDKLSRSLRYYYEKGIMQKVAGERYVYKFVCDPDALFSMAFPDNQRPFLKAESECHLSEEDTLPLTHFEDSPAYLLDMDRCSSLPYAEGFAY
# Outline: as §1
# HSF1 = HSF1 (Homo sapiens, UniProt Q00613 1-529); conditions: protein: recombinant; tags: N-terminal GST; chain copies: 3; dsDNA, one strand shown
# Sequence of HSF1 (Q00613 whole entry): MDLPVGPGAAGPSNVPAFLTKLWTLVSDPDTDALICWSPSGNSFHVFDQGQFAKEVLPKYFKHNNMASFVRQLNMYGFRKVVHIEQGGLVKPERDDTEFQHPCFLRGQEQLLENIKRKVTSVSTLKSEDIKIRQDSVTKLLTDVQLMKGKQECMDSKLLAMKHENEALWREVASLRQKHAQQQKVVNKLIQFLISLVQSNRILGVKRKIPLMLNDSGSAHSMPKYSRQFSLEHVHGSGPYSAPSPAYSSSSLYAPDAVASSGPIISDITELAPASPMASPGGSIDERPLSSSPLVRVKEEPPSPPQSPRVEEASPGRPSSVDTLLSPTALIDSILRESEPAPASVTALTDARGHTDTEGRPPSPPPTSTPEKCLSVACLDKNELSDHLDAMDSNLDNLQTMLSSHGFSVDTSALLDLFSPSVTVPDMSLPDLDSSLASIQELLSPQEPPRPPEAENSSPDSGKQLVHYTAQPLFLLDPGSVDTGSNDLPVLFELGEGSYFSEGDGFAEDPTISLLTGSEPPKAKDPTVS
# Outline: as §1
# SPIC = target: T8, SPIC (Homo sapiens, UniProt Q8N5J4 1-248); conditions: protein: recombinant; tags: N-terminal GST; dsDNA, one strand shown
# T8 sequence: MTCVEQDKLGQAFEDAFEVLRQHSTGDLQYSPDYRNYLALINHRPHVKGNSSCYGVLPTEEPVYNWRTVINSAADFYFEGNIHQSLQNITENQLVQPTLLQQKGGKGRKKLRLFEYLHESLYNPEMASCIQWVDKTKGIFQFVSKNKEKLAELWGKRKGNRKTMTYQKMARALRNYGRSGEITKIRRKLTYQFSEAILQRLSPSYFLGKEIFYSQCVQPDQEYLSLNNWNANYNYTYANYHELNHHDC
# Outline: as §1
# ELF4 = ELF4 (Homo sapiens, UniProt Q99607 1-663); conditions: protein: recombinant; tags: N-terminal GST; dsDNA, one strand shown
# Sequence of ELF4 (Q99607 whole entry): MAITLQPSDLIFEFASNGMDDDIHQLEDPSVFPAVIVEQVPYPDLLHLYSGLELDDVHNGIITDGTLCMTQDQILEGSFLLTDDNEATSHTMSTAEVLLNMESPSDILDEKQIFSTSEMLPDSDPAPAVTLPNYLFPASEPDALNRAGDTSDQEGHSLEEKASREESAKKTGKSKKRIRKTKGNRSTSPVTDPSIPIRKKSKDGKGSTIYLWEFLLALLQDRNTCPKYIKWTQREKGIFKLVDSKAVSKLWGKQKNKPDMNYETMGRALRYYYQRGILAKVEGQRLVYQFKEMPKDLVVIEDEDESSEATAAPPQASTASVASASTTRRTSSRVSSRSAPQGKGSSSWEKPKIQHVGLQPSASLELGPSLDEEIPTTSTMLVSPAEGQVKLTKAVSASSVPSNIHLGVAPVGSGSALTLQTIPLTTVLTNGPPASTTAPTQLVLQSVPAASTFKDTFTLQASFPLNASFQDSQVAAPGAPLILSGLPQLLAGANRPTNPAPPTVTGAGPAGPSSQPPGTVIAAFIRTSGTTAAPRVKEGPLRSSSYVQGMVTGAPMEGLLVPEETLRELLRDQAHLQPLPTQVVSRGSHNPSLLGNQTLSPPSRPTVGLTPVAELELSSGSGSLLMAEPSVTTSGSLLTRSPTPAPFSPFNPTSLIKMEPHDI
# Outline: as §1
# ELK4 = target: T9, ELK4 (Homo sapiens, UniProt P28324-2 1-405); conditions: protein: recombinant; tags: N-terminal GST; dsDNA, one strand shown
# T9 sequence: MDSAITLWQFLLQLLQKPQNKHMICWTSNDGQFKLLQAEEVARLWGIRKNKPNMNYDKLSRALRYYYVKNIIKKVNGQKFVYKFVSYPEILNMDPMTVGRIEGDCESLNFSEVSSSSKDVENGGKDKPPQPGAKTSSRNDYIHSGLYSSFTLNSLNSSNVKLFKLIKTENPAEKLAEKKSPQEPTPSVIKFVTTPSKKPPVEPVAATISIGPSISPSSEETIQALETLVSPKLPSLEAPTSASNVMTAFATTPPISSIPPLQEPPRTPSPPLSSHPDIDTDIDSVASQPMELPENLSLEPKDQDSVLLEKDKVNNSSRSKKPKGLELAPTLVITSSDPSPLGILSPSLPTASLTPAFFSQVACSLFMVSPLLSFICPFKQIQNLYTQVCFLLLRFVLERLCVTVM
# Outline: as §1
# ETV2 = target: T10, ETV2 (Homo sapiens, UniProt O00321 1-342); conditions: protein: recombinant; tags: N-terminal GST; dsDNA, one strand shown
# T10 sequence: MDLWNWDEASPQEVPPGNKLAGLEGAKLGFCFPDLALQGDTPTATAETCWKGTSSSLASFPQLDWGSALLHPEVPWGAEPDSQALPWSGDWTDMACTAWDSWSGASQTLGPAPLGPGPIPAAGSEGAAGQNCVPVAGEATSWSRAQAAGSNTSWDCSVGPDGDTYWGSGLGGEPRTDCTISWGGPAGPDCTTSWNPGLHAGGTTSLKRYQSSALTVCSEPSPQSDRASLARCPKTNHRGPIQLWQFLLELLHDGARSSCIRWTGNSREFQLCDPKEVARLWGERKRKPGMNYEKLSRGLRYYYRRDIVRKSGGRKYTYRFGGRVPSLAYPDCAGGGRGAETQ
# Outline: as §1
# ELF3 = target: T11, ELF3 (Homo sapiens, UniProt P78545 1-371); conditions: protein: recombinant; tags: N-terminal GST; dsDNA, one strand shown
# T11 sequence: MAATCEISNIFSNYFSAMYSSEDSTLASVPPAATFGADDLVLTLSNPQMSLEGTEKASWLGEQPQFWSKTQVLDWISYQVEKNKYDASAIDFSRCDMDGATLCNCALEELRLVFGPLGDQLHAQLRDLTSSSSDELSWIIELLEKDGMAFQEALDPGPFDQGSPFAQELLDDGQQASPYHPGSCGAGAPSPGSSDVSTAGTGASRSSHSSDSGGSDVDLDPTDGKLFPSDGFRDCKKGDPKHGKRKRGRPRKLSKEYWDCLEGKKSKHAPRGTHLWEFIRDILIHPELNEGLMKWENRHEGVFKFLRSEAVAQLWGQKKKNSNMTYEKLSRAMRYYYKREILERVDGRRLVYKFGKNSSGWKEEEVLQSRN
# Outline: as §1
# CRX = CRX (Homo sapiens, UniProt O43186 1-299); conditions: protein: recombinant; tags: N-terminal GST; dsDNA, one strand shown
# Sequence of CRX (O43186 whole entry): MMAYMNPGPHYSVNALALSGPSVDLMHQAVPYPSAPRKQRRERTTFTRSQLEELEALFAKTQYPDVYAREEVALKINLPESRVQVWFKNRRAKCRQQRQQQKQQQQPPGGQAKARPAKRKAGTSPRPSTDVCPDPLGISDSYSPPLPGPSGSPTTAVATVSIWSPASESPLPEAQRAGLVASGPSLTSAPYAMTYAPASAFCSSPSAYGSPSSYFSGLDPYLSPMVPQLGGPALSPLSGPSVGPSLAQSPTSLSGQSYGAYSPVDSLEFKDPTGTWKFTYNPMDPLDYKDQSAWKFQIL
# Outline: as §1
# ETV1 = ETV1 (Homo sapiens, UniProt P50549 1-477); conditions: protein: recombinant; tags: N-terminal GST; dsDNA, one strand shown
# Sequence of ETV1 (P50549 whole entry): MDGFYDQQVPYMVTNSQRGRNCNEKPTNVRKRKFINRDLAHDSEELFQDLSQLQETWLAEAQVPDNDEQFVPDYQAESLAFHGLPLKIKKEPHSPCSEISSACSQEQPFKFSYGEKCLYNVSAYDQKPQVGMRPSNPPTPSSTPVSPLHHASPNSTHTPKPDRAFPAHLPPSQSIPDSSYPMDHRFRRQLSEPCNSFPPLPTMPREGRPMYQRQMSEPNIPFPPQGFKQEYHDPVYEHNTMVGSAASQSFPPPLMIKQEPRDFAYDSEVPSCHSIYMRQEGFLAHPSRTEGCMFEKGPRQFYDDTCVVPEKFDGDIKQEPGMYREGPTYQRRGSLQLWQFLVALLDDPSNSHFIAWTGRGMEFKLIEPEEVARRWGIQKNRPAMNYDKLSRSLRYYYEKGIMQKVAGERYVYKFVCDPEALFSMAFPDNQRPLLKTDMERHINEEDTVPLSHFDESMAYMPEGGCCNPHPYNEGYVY
# Outline: as §1
sequence,measurement,setting,value
CTTCAA,binding signal,FLI1,"1.44 fold enrichment (6-mer frequency, TF over GST control)"
same,binding signal,ELK1,"1.35 fold enrichment (6-mer frequency, TF over GST control)"
same,binding signal,GABPA,"1.35 fold enrichment (6-mer frequency, TF over GST control)"
same,binding signal,ERG,"1.28 fold enrichment (6-mer frequency, TF over GST control)"
same,binding signal,ELF1,"1.4 fold enrichment (6-mer frequency, TF over GST control)"
same,binding signal,EHF,"1.26 fold enrichment (6-mer frequency, TF over GST control)"
same,binding signal,SPI1,"1.27 fold enrichment (6-mer frequency, TF over GST control)"
same,binding signal,SPIB,"1.4 fold enrichment (6-mer frequency, TF over GST control)"
same,binding signal,ELK3,"1.13 fold enrichment (6-mer frequency, TF over GST control)"
same,binding signal,FEV,"1.33 fold enrichment (6-mer frequency, TF over GST control)"
same,binding signal,ETV5,"1.28 fold enrichment (6-mer frequency, TF over GST control)"
same,binding signal,HSF1,"1.38 fold enrichment (6-mer frequency, TF over GST control)"
same,binding signal,SPIC,"1.32 fold enrichment (6-mer frequency, TF over GST control)"
same,binding signal,ELF4,"1.29 fold enrichment (6-mer frequency, TF over GST control)"
same,binding signal,ELK4,"1.52 fold enrichment (6-mer frequency, TF over GST control)"
same,binding signal,ETV2,"1.46 fold enrichment (6-mer frequency, TF over GST control)"
same,binding signal,ELF3,"1.37 fold enrichment (6-mer frequency, TF over GST control)"
same,binding signal,CRX,"1.22 fold enrichment (6-mer frequency, TF over GST control)"
same,binding signal,ETV1,"1.36 fold enrichment (6-mer frequency, TF over GST control)"
